Laboratory results from PubChem BioAssay AID1508600 (Functional Genomics Laboratory (NCATS/FGL), 2020).
Among all 53,000 sequences or so, about 3,700 (7%) were called active. Shown is part of a subset that was picked to be rich in actives. Unmarked numbers belong to inactive results.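 Rule for the calls: active = gene knockdowns whose robust z-score for IL-1 alpha signal is at least 2 or at most -2, so actives lie on both sides; inactive = the rest.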

Assay: Components of the Cytosolic LPS Sensing Pathway: Gene Identification via Genome-wide siRNA Screen;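 note: robust z of the log signal after scaling to non-targeting control siRNA wells of the plate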
Conditions: RAW264.7 macrophages, IL-1a HTRF, actives lie on both sides, screened at 100 nM (by protocol), cells primed 5 h with Pam3CSK4 first
Summary of the method: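 RAW264.7 mouse macrophages reverse-transfected with single siRNAs (100 nM final) for 48h, primed with Pam3CSK4 for 5 hours, then transfected with LipidA for 24 hour. Supernatant IL-1a read by HTRF; values normalized to negative-control median, log-transformed robust z-scores.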
In the case of CGAUUUGCAGCCCUCAUGATT against Inka1, the z-score was -2.27 (active).
Sequence GGAGAGACAUCCAAAAGUATT against H60a has a z-score of 0.658.
In the case of GGUUACAGAGAGACAUCAUTT against Cdk5rap2, the z-score was 0.942.
GGCUCUUCUUAUGCACCCUTT against Pdyn showed a z-score of -0.543.
GGAGGAAUACCAGGAAUACTT against Sncb showed a z-score of 0.33.
GGCUCAUCGAGAUUAACCCTT against Carns1 gave a z-score of 0.195.
With GGGCAGGAAAAAAAAUUCATT against Vps13b the z-score was 1.68.
For GGUUACAUGGAUUGAAGCUTT against Scrn3, the z-score was 0.183.
For GGUACUACAAGAGAAAAGATT against Hdhd2, the z-score was -0.958.
In the case of GGUUAUAUUAUGUAGCCUATT against Klf17, the z-score was 0.332.
With GAGACAGAUAGGCAGAAAATT against Olfr478 the z-score was -1.02.
Sequence CCUAACACUAGUCUCAGAATT against Olfr873 has a z-score of 0.192.
In the case of GGAACUGAUAUCAUGUACATT against Slc25a5, the z-score was 2.15 (active).
Work on CGGGAAUCCUAUCUAUCAATT against Smox yielded a z-score of 0.762.
For GCAUGUUUGGAUUGCUAUUTT against Olfr653, the z-score was 0.999.
Sequence GGAAAACCAACAAAGCAAATT against Pde10a has a z-score of -0.692.
In the case of GGAUACAUUAAUUGUUUGGTT against Ppp4r3b, the z-score was 2.55 (active).
For GGGCAACGUAUUCACAUUATT against Manbal, the z-score was 2.86 (active).
With GGCUUUGAAGAAGAGCUUUTT against Atp6v0a4 the z-score was -0.775.
With GCUAAAUUACACAUUGACCTT against Vcam1 the z-score was 0.226.
With CCAUUAACUCUUUGAGUAUTT against Omg the z-score was 0.321.
In the case of GCUAUGCAGAGGAGUAUGCTT against Duoxa1, the z-score was 3.03 (active).
With GCUGUGACUCUACUGGAGGTT against Zfp397 the z-score was 0.746.
With GCAGAUUGUGCAGCUAGCATT against Pax4 the z-score was 0.452.
In the case of GGUCUCUAGUGGAAAAGCATT against A430093F15Rik, the z-score was -3.05 (active).
For GGUGAUUCACAUACUUUAUTT against Vps54, the z-score was 0.612.
GGUCACCUUAACCGAGAAGTT against Phkg1 gave a z-score of 0.19.
GGCCGUACUAGAUUUUCUUTT against Olfr695 showed a z-score of 1.35.
In the case of GGCCAAUAGGACAUAUCUATT against Qprt, the z-score was -0.443.
With GCUCAUGUUGCACUGGAAATT against Ulbp1 the z-score was 1.22.
